# Experiments:
# Assay in all cases: DAPPL (digital affinity profiling via proximity ligation, sequencing); 10 mM Tris-HCl pH 7.5, 50 mM NaCl, 1 mM DTT, 4% glycerol, room temperature, 30 min; GST-TFs on glutathione beads, 16-mer random dsDNA library, 0.1% formaldehyde crosslink after washing; high values mean tight binding
# FEV = target: T1, FEV (Homo sapiens, UniProt Q99581 1-238); conditions: protein: recombinant; tags: N-terminal GST; dsDNA, one strand shown
# T1 sequence: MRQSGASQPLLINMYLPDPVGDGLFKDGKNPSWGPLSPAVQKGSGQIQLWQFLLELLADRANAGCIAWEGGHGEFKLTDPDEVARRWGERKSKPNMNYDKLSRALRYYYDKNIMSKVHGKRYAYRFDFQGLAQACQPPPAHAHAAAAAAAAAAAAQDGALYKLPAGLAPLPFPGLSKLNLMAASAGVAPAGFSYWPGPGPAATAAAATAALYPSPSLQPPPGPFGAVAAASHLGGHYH
# In short: (§1)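 Binding signal is each hexamer's read frequency for a factor divided by its frequency in the tag-only sample. The factors were GST-fused human transcription factors from yeast, captured on glutathione beads, DNA-barcoded and pooled with that sample. Pools were incubated with 200 nmole of a random double-stranded 16-mer DNA library in Tris/NaCl/DTT/glycerol buffer at room temperature for 30 min, then washed, crosslinked with 0.1% formaldehyde, proximity-ligated with BsaI/T4 ligase (1 h, 37 °C), PCR-amplified and sequenced on an Illumina NextSeq500.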
# ETV5 = ETV5 (Homo sapiens, UniProt P41161 1-510); conditions: protein: recombinant; tags: N-terminal GST; dsDNA, one strand shown
# In short: as §1
# HSF1 = HSF1 (Homo sapiens, UniProt Q00613 1-529); conditions: protein: recombinant; tags: N-terminal GST; chain copies: 3; dsDNA, one strand shown
# In short: as §1
# SPIC = target: T2, SPIC (Homo sapiens, UniProt Q8N5J4 1-248); conditions: protein: recombinant; tags: N-terminal GST; dsDNA, one strand shown
# T2 sequence: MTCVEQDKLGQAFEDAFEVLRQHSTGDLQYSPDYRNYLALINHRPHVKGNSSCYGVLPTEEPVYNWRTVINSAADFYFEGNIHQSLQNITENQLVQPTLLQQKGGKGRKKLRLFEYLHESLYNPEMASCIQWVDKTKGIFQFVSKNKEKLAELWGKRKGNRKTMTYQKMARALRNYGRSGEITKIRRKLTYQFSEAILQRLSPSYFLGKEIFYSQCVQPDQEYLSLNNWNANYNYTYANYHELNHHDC
# In short: as §1
# ELF4 = ELF4 (Homo sapiens, UniProt Q99607 1-663); conditions: protein: recombinant; tags: N-terminal GST; dsDNA, one strand shown
# In short: as §1
# ELK4 = target: T3, ELK4 (Homo sapiens, UniProt P28324-2 1-405); conditions: protein: recombinant; tags: N-terminal GST; dsDNA, one strand shown
# T3 sequence: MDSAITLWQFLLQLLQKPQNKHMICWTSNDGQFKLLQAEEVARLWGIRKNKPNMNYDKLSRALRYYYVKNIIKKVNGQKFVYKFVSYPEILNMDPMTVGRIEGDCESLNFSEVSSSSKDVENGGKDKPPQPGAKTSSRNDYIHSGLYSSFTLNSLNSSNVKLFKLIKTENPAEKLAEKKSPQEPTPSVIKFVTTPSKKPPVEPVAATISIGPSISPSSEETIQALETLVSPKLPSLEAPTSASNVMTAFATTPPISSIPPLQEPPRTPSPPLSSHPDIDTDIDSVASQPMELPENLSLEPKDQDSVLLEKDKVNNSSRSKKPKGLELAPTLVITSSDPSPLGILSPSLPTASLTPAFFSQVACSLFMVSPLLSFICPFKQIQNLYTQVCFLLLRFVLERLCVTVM
# In short: as §1
# ETV2 = target: T4, ETV2 (Homo sapiens, UniProt O00321 1-342); conditions: protein: recombinant; tags: N-terminal GST; dsDNA, one strand shown
# T4 sequence: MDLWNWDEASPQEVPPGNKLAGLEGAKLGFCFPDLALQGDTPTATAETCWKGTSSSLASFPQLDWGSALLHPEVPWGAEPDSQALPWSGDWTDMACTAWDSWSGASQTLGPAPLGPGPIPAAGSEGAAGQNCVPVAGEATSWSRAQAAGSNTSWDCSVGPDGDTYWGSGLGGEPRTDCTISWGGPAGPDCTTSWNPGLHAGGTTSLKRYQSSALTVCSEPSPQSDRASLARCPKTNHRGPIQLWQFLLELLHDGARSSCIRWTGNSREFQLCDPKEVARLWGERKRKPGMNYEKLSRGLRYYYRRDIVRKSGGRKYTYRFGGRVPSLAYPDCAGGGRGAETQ
# In short: as §1
# ELF3 = target: T5, ELF3 (Homo sapiens, UniProt P78545 1-371); conditions: protein: recombinant; tags: N-terminal GST; dsDNA, one strand shown
# T5 sequence: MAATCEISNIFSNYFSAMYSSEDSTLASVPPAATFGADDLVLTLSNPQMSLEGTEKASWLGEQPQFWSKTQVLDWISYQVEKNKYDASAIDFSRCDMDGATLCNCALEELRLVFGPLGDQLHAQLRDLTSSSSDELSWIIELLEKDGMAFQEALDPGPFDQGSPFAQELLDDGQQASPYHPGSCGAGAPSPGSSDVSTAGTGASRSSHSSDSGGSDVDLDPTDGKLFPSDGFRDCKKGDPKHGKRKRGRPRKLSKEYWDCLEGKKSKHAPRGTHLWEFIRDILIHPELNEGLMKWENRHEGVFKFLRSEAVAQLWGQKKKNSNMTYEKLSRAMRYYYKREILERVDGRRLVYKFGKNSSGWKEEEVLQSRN
# In short: as §1
# CRX = CRX (Homo sapiens, UniProt O43186 1-299); conditions: protein: recombinant; tags: N-terminal GST; dsDNA, one strand shown
# In short: as §1
# Sequence of HSF1 (Q00613 whole entry): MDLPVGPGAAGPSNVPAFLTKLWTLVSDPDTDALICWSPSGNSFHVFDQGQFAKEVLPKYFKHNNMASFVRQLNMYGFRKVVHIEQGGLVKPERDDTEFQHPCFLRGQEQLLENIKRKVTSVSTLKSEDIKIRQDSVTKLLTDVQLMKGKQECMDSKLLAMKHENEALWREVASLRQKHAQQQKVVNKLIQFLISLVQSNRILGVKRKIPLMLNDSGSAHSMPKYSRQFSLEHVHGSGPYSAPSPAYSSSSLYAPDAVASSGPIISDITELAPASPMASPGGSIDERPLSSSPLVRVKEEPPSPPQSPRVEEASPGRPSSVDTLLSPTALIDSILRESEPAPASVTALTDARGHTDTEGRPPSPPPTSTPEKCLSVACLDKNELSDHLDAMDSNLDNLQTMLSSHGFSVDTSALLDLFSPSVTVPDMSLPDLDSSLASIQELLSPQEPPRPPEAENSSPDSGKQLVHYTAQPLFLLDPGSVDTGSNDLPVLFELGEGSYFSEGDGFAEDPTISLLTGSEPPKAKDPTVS
# Sequence of ELF4 (Q99607 whole entry): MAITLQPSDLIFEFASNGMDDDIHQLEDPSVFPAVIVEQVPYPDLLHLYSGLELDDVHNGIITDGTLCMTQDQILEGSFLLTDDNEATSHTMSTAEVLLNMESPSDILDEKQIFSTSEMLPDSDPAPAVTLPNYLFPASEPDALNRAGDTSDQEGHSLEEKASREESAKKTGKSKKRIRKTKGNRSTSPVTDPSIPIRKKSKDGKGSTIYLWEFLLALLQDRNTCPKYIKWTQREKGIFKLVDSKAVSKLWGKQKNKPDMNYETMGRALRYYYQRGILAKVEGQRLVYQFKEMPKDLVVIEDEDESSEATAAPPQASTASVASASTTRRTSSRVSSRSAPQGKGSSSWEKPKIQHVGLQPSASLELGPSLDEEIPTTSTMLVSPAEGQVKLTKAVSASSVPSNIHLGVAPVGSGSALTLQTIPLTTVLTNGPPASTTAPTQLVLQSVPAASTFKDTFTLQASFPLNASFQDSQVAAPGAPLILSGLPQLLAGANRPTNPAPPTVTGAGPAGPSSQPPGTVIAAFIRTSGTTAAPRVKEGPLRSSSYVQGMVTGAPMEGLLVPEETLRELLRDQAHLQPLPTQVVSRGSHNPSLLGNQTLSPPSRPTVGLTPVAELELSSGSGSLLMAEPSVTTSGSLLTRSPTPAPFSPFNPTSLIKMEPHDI
# Sequence of ETV5 (P41161 whole entry): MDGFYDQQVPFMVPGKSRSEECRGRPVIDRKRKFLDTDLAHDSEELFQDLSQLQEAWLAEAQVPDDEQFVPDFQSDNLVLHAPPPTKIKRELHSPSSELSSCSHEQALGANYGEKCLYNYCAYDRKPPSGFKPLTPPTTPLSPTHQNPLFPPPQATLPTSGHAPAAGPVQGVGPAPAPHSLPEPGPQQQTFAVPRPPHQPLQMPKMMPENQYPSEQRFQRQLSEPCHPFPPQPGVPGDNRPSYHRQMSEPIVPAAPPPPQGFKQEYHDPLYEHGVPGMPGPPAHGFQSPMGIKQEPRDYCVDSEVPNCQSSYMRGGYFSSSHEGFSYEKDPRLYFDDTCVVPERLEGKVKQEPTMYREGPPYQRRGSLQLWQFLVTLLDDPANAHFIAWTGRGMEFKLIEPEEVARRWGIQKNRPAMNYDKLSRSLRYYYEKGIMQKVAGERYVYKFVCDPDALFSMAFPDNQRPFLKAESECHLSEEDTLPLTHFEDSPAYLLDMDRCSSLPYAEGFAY
# Sequence of CRX (O43186 whole entry): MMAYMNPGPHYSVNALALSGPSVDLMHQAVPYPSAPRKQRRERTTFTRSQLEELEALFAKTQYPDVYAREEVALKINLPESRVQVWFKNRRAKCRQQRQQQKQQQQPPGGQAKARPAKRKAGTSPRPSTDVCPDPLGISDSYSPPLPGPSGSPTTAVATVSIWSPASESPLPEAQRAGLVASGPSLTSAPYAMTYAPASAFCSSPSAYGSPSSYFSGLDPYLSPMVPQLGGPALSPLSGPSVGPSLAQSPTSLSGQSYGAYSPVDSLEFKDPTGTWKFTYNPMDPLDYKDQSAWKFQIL
sequence,measurement,setting,value
TATCCG,binding signal,FEV,"4.84 fold enrichment (6-mer frequency, TF over GST control)"
same,binding signal,ETV5,"2.85 fold enrichment (6-mer frequency, TF over GST control)"
same,binding signal,HSF1,"1.54 fold enrichment (6-mer frequency, TF over GST control)"
same,binding signal,SPIC,"2.38 fold enrichment (6-mer frequency, TF over GST control)"
same,binding signal,ELF4,"2.2 fold enrichment (6-mer frequency, TF over GST control)"
same,binding signal,ELK4,"2.29 fold enrichment (6-mer frequency, TF over GST control)"
same,binding signal,ETV2,"2.68 fold enrichment (6-mer frequency, TF over GST control)"
same,binding signal,ELF3,"2.33 fold enrichment (6-mer frequency, TF over GST control)"
same,binding signal,CRX,"1.95 fold enrichment (6-mer frequency, TF over GST control)"
